Source: PubChem BioAssay
Compounds with a hit are over-represented: about 5.7% of the library has one in this group of screens.
D3 ag: activates the human D3 dopamine receptor; D3R DiscoveRx beta-arrestin cells, luminescence, 90 min; max activation, %; 0.58% of 410,000 active; P35462; in the data active = max activation above about 30%
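Agonist-mode cell screen: cells plated at 1500/well and incubated overnight at 37 °C, then exposed to library compounds for 90 min at 37 °C. Detection reagent was added for 30–60 min at room temperature, and luminescence was read.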
GLP1R cytotox: cytotoxicity in counter-screen for GLP-1R inverse agonists; Potency, µM (highest dose often 38.3 µM), actives largely listed as inhibitors; HEK293 cAMP-luciferase reporter cells, luminescence, 24 h; 0.13% of 410,000 active; AID 624418;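 note: loss of luciferase light is scored as toxicity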
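1536-well qHTS counterscreen of the MLSMR; 200 cells/uL, 12 h pre-incubation, 23 nL cpd, 24 h at 37 deg C 5% CO2, luciferase detection reagent, 12 min RT, luminescence. Inhibition = undesired.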
ClpP mod: qHTS Assay for Activators of ClpP. 1.9% of 340,000 active. Potency, µM (top dose mostly 57.5 µM). AID 651965, 2013. purified B. subtilis ClpP, FRET peptide cleavage, 20 min. ATP-dependent Clp protease proteolytic subunit (Bacillus subtilis (strain 168)), P80244; active = well fitted falling curve with a large enough effect; inconclusive = small, poorly fitted or top-dose-only effect; inactive = no such curve, though single readings can be large or run the other way; note: the source files actives as falling curves though it sought activators and does not explain the sign; nearly all actives have a fitted effect of over 65% in size
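Buffer: 100 mM Tris/HCl pH8, 100 mM KCl, 0.05% low protease BSA, 2.5% glycerol, 0.01% Tween-20. ClpP 10 microg/mL final; 20 min RT; delta FRET normalized to ADEP and DMSO controls.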
GLP1R inv ag: inverse agonists of human GLP-1 receptor; P43220; HEK293 GLP-1R CRE-luciferase, luminescence, 24 h; GLP-1R form is constitutively active; Potency, µM (top dose mostly 38.3 µM), actives largely listed as inhibitors; 1.6% of 410,000 active; note: nearly all actives have a fitted effect of over 55% in size
Target sequence (P43220 whole entry, looked up): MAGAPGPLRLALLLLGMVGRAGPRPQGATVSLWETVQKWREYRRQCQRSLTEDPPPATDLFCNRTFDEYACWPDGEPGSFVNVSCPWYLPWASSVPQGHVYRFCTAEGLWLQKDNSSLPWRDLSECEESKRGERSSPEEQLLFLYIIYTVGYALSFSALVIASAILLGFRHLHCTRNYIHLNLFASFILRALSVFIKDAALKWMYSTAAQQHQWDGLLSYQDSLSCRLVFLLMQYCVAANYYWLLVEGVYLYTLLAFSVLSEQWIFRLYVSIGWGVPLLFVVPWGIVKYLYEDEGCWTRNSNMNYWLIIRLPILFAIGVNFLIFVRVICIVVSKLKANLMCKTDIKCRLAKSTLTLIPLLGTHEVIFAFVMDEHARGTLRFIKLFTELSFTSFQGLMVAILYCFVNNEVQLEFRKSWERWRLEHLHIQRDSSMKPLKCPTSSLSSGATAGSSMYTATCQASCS
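Readout was luciferase luminescence, measured 12 min after detection reagent at room temperature. Beforehand, GLP-1R reporter HEK293 cells had sat 12 h, then received compounds for 24 hr at 37 deg C.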
GLP1R ag: activates the human GLP-1 receptor | HEK293 GLP-1R CRE-luciferase, luminescence, 4-6 h; cells express a hypersensitive GLP-1R form | 0.007% of 380,000 active | Potency, µM (top dose mostly 45.6 µM), most hits filed as activators
DRD3 antagonist: D3 dopamine receptor (human) antagonism. P35462. D3R cells, DiscoveRx beta-arrestin luminescence, antagonist mode; hits give low values. max response, negative = inhibition, %. 2.5% of 360,000 active. AID 652054; in the data active = max response below about -50%; inconclusive = no clear call, values can overlap the other calls
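Cells plated overnight at 1500 cells/well, then exposed to library compounds with dopamine controls for 90 minutes at 37 degrees C. DiscoveRx reagent added for 30–60 minutes at room temperature; luminescence read, quantitative HTS format.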
Large screens that a line does not name were inactive. Unless noted, calls come from the whole dose curve; as a rule, active = well fitted curve in the direction sought with a large enough effect; inconclusive = small, poorly fitted or top-dose-only effect, or another doubt; inactive = no such curve, though single readings can be large; an effect the other way counts as inactive or inconclusive.

Cn1nnnc1SCCCNCc1ccc(-c2cccc(Cl)c2)o1	none (no result: GLP1R ag, DRD3 antagonist)
Cc1ccc(Nc2nc3ccccc3c3nncn23)cc1C	ClpP mod inconclusive (no result: GLP1R ag, DRD3 antagonist)
Fc1cccc2sc(Nc3nnc(-c4ccco4)o3)nc12	ClpP mod 25µM, GLP1R inv ag inconclusive, DRD3 antagonist inconclusive
C[C@H]1CCC[C@@]2(O[C@@H](CCO)C[C@H](O)[C@H]2O)O1	none
COc1ccc2c(c1)c1c(c(=O)n(-c3ccccc3)c(=O)n1CC(=O)Nc1ccc(C)c(C)c1)n2C	ClpP mod inconclusive (no result: DRD3 antagonist)
CN(C)CCCNC(=O)C(=O)NCC(c1ccc2c(c1)OCO2)N1CCOCC1 (centres undefined)	none (no result: GLP1R ag, DRD3 antagonist)
COc1ccc(C(CNC(=O)c2oc3ccccc3c2C)N2CCCCC2)cc1 (centres undefined)	GLP1R inv ag inconclusive (no result: GLP1R ag, DRD3 antagonist)
O=C(CCSCCc1ccccn1)Nc1ccc(Cl)cn1	DRD3 antagonist -62
COc1ccc(CNC(=O)CSCc2nc(-c3ccccc3C)oc2C)cc1	none (no result: GLP1R ag, DRD3 antagonist)
CCCOc1ccc(NC(=O)CC2C(=O)N(c3ccc(C)cc3)C(=O)N2C2CCCC2)cc1 (centres undefined)	GLP1R inv ag inconclusive (no result: DRD3 antagonist)
Cc1ccc(C)c(N(C)S(=O)(=O)c2ccc3[nH]cc(C(=O)NCCN4CCOCC4)c(=O)c3c2)c1	ClpP mod 18µM
CCn1cnc2cc(NCc3cccc(OC)c3O)ccc21	ClpP mod 32µM
CCc1ccc(NC(=O)CSc2c(C)cnc3c2c(=O)n(C)c(=O)n3C)cc1	none (no result: GLP1R ag, DRD3 antagonist)
COc1cc(C2Nc3ccccc3-c3cc(C)nn32)ccc1O (centres undefined)	ClpP mod 32µM (no result: GLP1R ag, DRD3 antagonist)
Cc1[nH]c2ccc(C(=O)N3CCN(c4ccccc4F)CC3)cc2c1C	GLP1R inv ag inconclusive (no result: GLP1R ag, DRD3 antagonist)
CC(C(=O)NCc1ccccc1)N1C(=O)C2CC=C(Cl)CC2C1=O (centres undefined)	ClpP mod 28.2µM
CCN(CC)S(=O)(=O)c1cc(-c2nnc(Nc3ccc(OC)c(C(N)=O)c3)c3ccccc23)ccc1C	GLP1R inv ag inconclusive (no result: GLP1R ag, DRD3 antagonist)
Cc1ccc(C(=O)Nc2nnc(S(=O)(=O)N(C)Cc3ccc(F)cc3)s2)cc1	none (no result: GLP1R ag, DRD3 antagonist)
O=C(Nc1cc(S(=O)(=O)Nc2ccc(Cl)cc2)ccc1O)c1ccc(S(=O)(=O)N2CCCCCC2)cc1	GLP1R inv ag inconclusive, DRD3 antagonist -50 (no result: ClpP mod)
O=C(CCC1N=C2c3ccccc3N=C(SCc3ccccc3Cl)N2C1=O)NCCc1ccccc1 (centres undefined)	none (no result: GLP1R ag, DRD3 antagonist)
COc1cc(Cl)ccc1OC1(C)CCN(Cc2cccc(OC)c2OC)C1 (centres undefined)	DRD3 antagonist -61
CCOC(=O)C1CCN(Cc2ccc(Cl)c(Cl)c2)CC1	DRD3 antagonist -85.0
CSc1nc2cc(Oc3cccc(Cl)c3Cl)c(Cl)cc2[nH]1	GLP1R inv ag 11µM
CC(C)c1nc2sc3c(=O)[nH]cnc3c2c2c1CCCC2	none (no result: ClpP mod)
CN(C)C(=O)c1cccc(-c2cccc(-c3nc(C(=O)NCc4ccccc4)cc4c3[C@H](CCO)N(S(=O)C(C)(C)C)C4)c2)c1 (some centres undefined)	none
COc1ccc(/C=N/N=C2/NC(=O)C(CC(=O)NC(C)C)S2)cc1 (centres undefined)	ClpP mod 14µM
CCOC(=O)c1cc(-c2ccc3c(c2)OCCO3)nc2c1c(C)nn2CCC#N	ClpP mod inconclusive
CCOc1ccc(-c2cc(C)n3nc(C(=O)Nc4cc(Cl)ccc4O)cc3n2)cc1	none (no result: DRD3 antagonist)
S=C(NCc1ccco1)Nc1cccc(Cl)c1	GLP1R inv ag 8.91µM
COc1ccc(-c2cc(C#N)nc(NN)n2)cc1	GLP1R inv ag inconclusive, DRD3 antagonist inconclusive
CCn1nc(C)c2c(-c3ccccc3)cc(=O)n(C(C)C(=O)NCc3cccc(OC)c3)c21 (centres undefined)	GLP1R inv ag inconclusive (no result: GLP1R ag, DRD3 antagonist)
CC1Cc2ccccc2N1S(=O)(=O)c1cccs1 (centres undefined)	DRD3 antagonist -109.9
CC(=O)N1CCN(CC(=O)Nc2ccccc2Sc2ccc(Cl)cc2)CC1	none
COc1cc(-c2nc3ccc(C)cn3c2NCc2ccccc2)ccc1SC1CCCCC1	GLP1R inv ag 4µM
